Measured values: the supplement of paper PMC4894684
Counter-ions that a name gives are not always drawn. ± gives the standard deviation of the averaged measurements. About 15 (2%) of roughly 1,000 compounds showed an effect of 50% or more. Shown is part of a subset that was picked to be rich in strong results.

test system: HFF; assay: uninfected host cell viability relative to vehicle control; higher = less host cell toxicity; conditions: 5 µM; 72 h; oxygen 21 %

Row | Structure (SMILES) | uninfected host cell viability [%]
1 | CCCCCCNC(=O)Nc1ccc(S(=O)(=O)Nc2ccc(CCNC[C@H](O)COc3ccc(O)cc3)cc2)cc1 | 83.4 ± 2.5
2 | O=C(Nc1ccccc1)N[C@@H]1C[C@@H](C(=O)O)Nc2cc(Cl)cc(Cl)c21 | 87.6 ± 1.1
3 | O=C(O)COc1cccc(-c2ocnc2-c2nc(-c3ccccc3)c(-c3ccccc3)o2)c1 | 105 ± 3.5
4 | OC1CCC(Nc2nc(-c3ccccc3)nc3[nH]ccc23)CC1 (configuration not stated) | 85.37 ± 0.31
5 | O=C(O)CC/C=C\C[C@H]1CO[C@@H](c2ccccc2Cl)O[C@H]1c1ccccc1O | 98.6 ± 1.1
6 | N[C@@H](Cc1cc(CP(=O)(O)O)cc(-c2ccccc2Cl)c1)C(=O)O | 88.9 ± 6
7 | C[C@H](NC[C@H](O)CP(=O)(O)CC1CCCCC1)c1ccc(Cl)c(Cl)c1 | 84.83 ± 0.31
8 | CCCCC[C@H](O)/C=C/[C@H]1[C@H](O)CC(=O)[C@@H]1C/C=C\CCCC(=O)O [Prostaglandin E2] | 95.2 ± 2.4
9 | CC#CCOC(=O)C1=CCCN(C)C1 [Arecaidine but-2-ynyl ester tosylate] | 88 ± 1.3
10 | COc1ccc2cccc(N3CCN(CCNC(=O)c4ccc(F)cc4)CC3)c2c1 | 82.7 ± 4
11 | O=C(c1ccc(Nc2nccc(-c3cc4ccccc4s3)n2)cc1)N1CCC(N2CCCC2)CC1 | 14.9 ± 0.68
12 | O=C(Nc1ccccc1)C12CC1C(=NO)c1ccccc1O2 (configuration not stated) | 96.71 ± 0.12
13 | CC(C)Oc1cccc(-n2c(CCc3c[nH]c4ccc(Br)cc34)nc3ccccc3c2=O)c1 | 92.8 ± 5.5
14 | COC(=O)c1sccc1S(=O)(=O)Nc1ccc(Nc2ccccc2)cc1OC | 77.8 ± 0.79
15 | CCN(c1ccccc1)c1cc(=NC)n(C)c(C)n1 | 92.2 ± 1.3
16 | Cc1nn(C)c2nc(NNC(=O)Nc3cc(Cl)nc(Cl)c3)cc(C(C)C)c12 | 89.2 ± 3.1
17 | OC(c1ccccc1)C1CCN(CCc2ccccc2)CC1 (configuration not stated) | 101 ± 7.3
18 | NC(=O)CCCCn1ccc(NC(N)=NCC(F)(F)F)n1 | 85.9 ± 2.3
19 | CCC(=O)NC1Cc2ccccc2C(c2ccccc2)C1 (configuration not stated) | 99.58 ± 0.97
20 | COC(=O)C1=C(C)NC(C)=C(C(=O)NCCCN2CCC(c3ccccc3)(c3ccccc3)CC2)C1c1ccc([N+](=O)[O-])cc1 (configuration not stated) | 81.9 ± 1.8
21 | OC(CN1CCC(Cc2ccc(F)cc2)CC1)c1ccc(Cl)cc1 (configuration not stated) [Eliprodil] | 88.9 ± 1.1
22 | CCOc1cc(CC(=O)N[C@@H](CC(C)C)c2ccccc2N2CCCCC2)ccc1C(=O)O [Repaglinide] | 93.7 ± 2.1

Row | Structure (SMILES) | uninfected host cell viability [%]
23 | O=C(/C=C/c1ccccc1)NC(NC(=S)Nc1cccc2cccnc12)C(Cl)(Cl)Cl (stereo not drawn) [Salubrinal] | 84.55 ± 0.26
24 | CC(C)c1onc(-c2c(Cl)cccc2Cl)c1COc1ccc(/C=C/c2cccc(C(=O)O)c2)c(Cl)c1 | 96.2 ± 2.9
25 | O=C1C(Cl)=C(NCCN2CCOCC2)C(=O)c2ncccc21 | 34.44 ± 0.16
26 | CN(CCOc1ccc(-c2ccc3c(c2)OCO3)cc1C(C)(C)C)CC(=O)O | 89.62 ± 0.17
27 | CCCn1c(=O)[nH]c2nc(-c3ccc(S(=O)(=O)O)cc3)[nH]c2c1=O | 86.34 ± 0.58
28 | O=C(O)Cc1cccc(OCCCN(Cc2cccc(C(F)(F)F)c2Cl)CC(c2ccccc2)c2ccccc2)c1 [GW 3965 hydrochloride] | 99.5 ± 3.2
29 | CN(CC[C@@H](Oc1ccc(-c2ccccc2)cc1)c1ccc(F)cc1)CC(=O)O [ALX 5407 hydrochloride] | 89.7 ± 7.4
30 | Cc1oncc1C(=O)Nc1ccc(C(F)(F)F)cc1 [Leflunomide] | 93.41 ± 0.27
31 | O=c1[nH]nc(Sc2ncc([N+](=O)[O-])s2)n1-c1ccc2c(c1)OCCO2 | 99.61 ± 0.28
32 | COc1ccc(NC(=O)c2ccc(-c3ccc(-c4noc(C)n4)cc3C)cc2)cc1N1CCN(C)CC1 | 70.2 ± 7.3
33 | CCOC(=O)c1c(C)[nH]c2ccc3c(c12)CN1CCc2cc(OC)ccc2C1O3 (configuration not stated) | 96.1 ± 2.8
34 | CC(Oc1ccc(O)cc1)(P(=O)(O)O)P(=O)(O)O | 95.3 ± 1.8
35 | O=C1c2ccccc2C(Cc2ccnc(F)c2)(Cc2ccnc(F)c2)c2ccccc21 | 90.8 ± 1.9
36 | CC(O)(C(=O)Nc1ccc(S(=O)(=O)c2ccccc2)cc1)C(F)(F)F (configuration not stated) | 99.7 ± 2.5
37 | Cc1ccc(NC2=CC(=O)c3sc(C)nc3C2=O)cc1 [Ryuvidine] | 16.8 ± 0.66
38 | Clc1ccccc1CNCC1CCC(CNCc2ccccc2Cl)CC1 (configuration not stated) | 83.3 ± 1.1
39 | NC(=O)c1ccc(-c2nc(-c3ccccn3)c(-c3ccc4c(c3)OCO4)[nH]2)cc1 | 92.28 ± 0.26
40 | COc1ccc(NS(=O)(=O)c2ccc(I)cc2)cc1N1CCN(C)CC1 | 81.6 ± 2.9
41 | CN(Cc1ccccc1)C(=O)[C@H](Cc1ccc2ccccc2c1)NC(=O)[C@@H]1CCCN1C(=O)Nc1ccccc1[N+](=O)[O-] | 87.6 ± 1.8
42 | CCC(=O)OCN1C(=O)C=CC1=O | 90.82 ± 0.35
43 | CN1Cc2c(C(=O)OC(C)(C)C)ncn2-c2ccsc2C1=O | 97.9 ± 4.9
44 | CCCCNC(=O)[C@@H]1Cc2ccccc2N1C(=O)[C@@H](N)CC [Butabindide oxalate] | 88.3 ± 5.3

Row | Structure (SMILES) | uninfected host cell viability [%]
45 | Cc1ccc2c(c1)c1c3n2CCNC3CCC1 (configuration not stated) [Pirlindole mesylate] | 88 ± 6.3
46 | O=c1oc(-c2ccc(C(F)(F)F)cc2)nn1Cc1cc(Cl)ccc1O | 95.1 ± 1
47 | FC(F)(F)c1cccc(-c2noc(-c3cc(-c4ccccc4)c(C(F)(F)F)s3)n2)c1 | 90.4 ± 2.4
48 | CN(CCCN1c2ccccc2CCc2ccccc21)CC(=O)c1ccc(Cl)cc1 [Lofepramine] | 89.6 ± 1.2
49 | CN(Cc1ccccc1)C(=O)[C@H](Cc1ccc2ccccc2c1)NC(=O)[C@@H]1C[C@@H](O)CN1C(=O)c1cn(C)c2ccccc12 | 83.97 ± 0.68
50 | COc1ccc2[nH]c([S+]([O-])Cc3ncc(C)c(OC)c3C)nc2c1 (configuration not stated) [Omeprazole] | 85.1 ± 2.2
51 | O=C1NN(C(=O)Nc2ccc(Br)cc2)[C@@H](c2ccccc2)[C@@H]1c1ccccc1 | 91.67 ± 0.67
52 | N[C@@H](CSS(=O)(=O)O)C(=O)O [S-Sulfo-L-cysteine sodium salt] | 99.5 ± 1.1
53 | CC(=Cc1ccc(C(=O)O)cc1)c1ccc2c(c1)C(C)(C)CCC2(C)C | 80.4 ± 2.1
54 | Cc1cc(/C(=C/Nc2ccc(Cl)cc2)C(=O)Nc2ccc(Cl)cc2)on1 | 86.9 ± 4.8
55 | Nc1[nH]nc2nnc(-c3c(-c4ccccc4)nn4ccccc34)cc12 | 94.685 ± 0.091
56 | CCOC(=O)c1ccc(OC(=O)CCCCCNC(=N)N)cc1 [Gabexate mesylate] | 89.8 ± 11
57 | CC(=O)NCCc1c(Cc2ccccc2)[nH]c2ccccc12 [Luzindole] | 101 ± 4.8
58 | COc1ccc(-c2nc(C(=O)N3CCN(C)CC3)sc2-c2ccc(OC)cc2)cc1 | 81.4 ± 4.7
59 | Nc1nc2c(cnn2CCc2ccccc2)c2nc(-c3ccco3)nn12 | 96.8 ± 2.3
60 | COC(=O)C1=C(C)NC(C)=C([N+](=O)[O-])[C@H]1c1ccccc1C(F)(F)F | 68.2 ± 1.7
61 | OC(CCCN1CCN(c2ncc(F)cn2)CC1)c1ccc(F)cc1 (configuration not stated) | 110 ± 17
62 | O=c1[nH]ccc2c(S(=O)(=O)N3CCCNCC3)cccc12 [HA 1100 hydrochloride] | 90 ± 3.1
63 | COc1cc(NC(=O)c2ccccn2)ccc1Cl | 95.9 ± 2.8
64 | CCOC(=O)[C@@H](C)Oc1cccc2c(=O)n(CC(=O)Nc3ccc4c(c3)OCCO4)ccc12 | 84.7 ± 0.99
65 | CC(C)[C@H]1c2ccc(F)cc2CC[C@@]1(CCN(C)CCCc1nc2ccccc2[nH]1)OC(=O)C1CC1 [NNC 55-0396 dihydrochloride] | 15.68 ± 0.031
66 | COC(=O)C1=C(C)NC(C)=C(C(=O)OCCCN2CCC(c3ccccc3)(c3ccccc3)CC2)[C@H]1c1cccc([N+](=O)[O-])c1 [(S)-(+)-Niguldipine hydrochloride] | 76.95 ± 0.17

Row | Structure (SMILES) | uninfected host cell viability [%]
67 | COCC(=O)O[C@]1(CCN(C)CCCc2nc3ccccc3[nH]2)CCc2cc(F)ccc2[C@@H]1C(C)C [Mibefradil dihydrochloride] | 79.7 ± 4.6
68 | COc1cc2c(Nc3ccc(NC(=O)c4ccccc4)cc3)ncnc2cc1OCCCN1CCOCC1 | 64.74 ± 0.56
69 | CC1c2ccccc2CN1CC1=NCCN1 (configuration not stated) | 89 ± 2.3
70 | Cc1cc(C)c(S(=O)(=O)Nc2cccc(C(F)(F)F)c2)c(C)c1 | 82.4 ± 6.6
71 | O=C(NC(NC(=S)Nc1ccc(F)c([N+](=O)[O-])c1)C(Cl)(Cl)Cl)C(c1ccccc1)c1ccccc1 (configuration not stated) | 86.1 ± 11
72 | CCS(=O)(=O)N1CCC[C@@H]2CN3CCc4cc(OC)ccc4[C@@H]3C[C@@H]21 | 85.4 ± 2.9
73 | O=c1cc(N2CCNCC2)oc2c(-c3ccccc3)cccc12 | 87.4 ± 1.8
74 | CC[N+](C)(CC)CC(=O)Nc1c(C)cccc1C [N-Methyllidocaine iodide] | 87.9 ± 3.1
75 | CN(N=O)C(=O)N[C@@H](C=O)[C@@H](O)[C@H](O)[C@H](O)CO [Streptozocin] | 86.9 ± 5.4
76 | Nc1nc2c(ccc3ccccc32)s1 | 77.6 ± 1.3
77 | COc1cc(C[C@H]2C(=O)OC[C@@H]2Cc2ccc(OC)c(OC)c2)ccc1O [Arctigenin] | 90 ± 1.6
78 | CCOc1ccc(Nc2nc(-c3c(C)nc4ccccn34)cs2)cc1 | 73.8 ± 2.5
79 | O=S(=O)(c1cccc2cnccc12)N1CCCNCC1 [Fasudil hydrochloride] | 90.57 ± 0.53
80 | COc1ccc(-c2nc(-c3ccc(-c4cccc(Cl)c4)o3)[nH]c2-c2ccc(OC)cc2)cc1 [Neurodazine] | 80.3 ± 5.1
81 | Cn1cc(C2=C(c3ccc(Cl)cc3Cl)C(=O)NC2=O)c2ccccc21 | 72.6 ± 4.2
82 | C1CCC2(CC1)CCNCC2 [4,4-Pentamethylenepiperidine hydrochloride] | 84.79 ± 0.68
83 | CCN(CC)CCCCC1CCN(CC(=O)N2c3ccccc3C(=O)Nc3cccnc32)CC1 | 89.2 ± 4.3
84 | COc1ccccc1C1(O)CCN(CCCn2c3ccccc3c3ccccc32)CC1 [NNC 05-2090 hydrochloride] | 81.9 ± 1.6
85 | CCN(CC)CCCC(C)Nc1nc(C)cc(Nc2ccc3nc(C)cc(N)c3c2)n1 (configuration not stated) | 80.4 ± 1.2
86 | CCn1c(=O)[nH]c2ccccc21 | 95.8 ± 5.6
87 | CCC(=O)NC[C@H](Cc1ccc(OCCc2nc(-c3ccccc3)oc2C)cc1)N/C(C)=C\C(=O)c1ccc(C(F)(F)F)cc1 | 102 ± 1.4
